# Assay outcomes: PubChem, several laboratories
# A selection: hits, their analogues and other compounds. The true share with any hit is near 7%.
# AHR act = human AHR activation | P35869 | AHR-responsive luciferase reporter cells, luminescence | activation, % at 5 µM | 320,000 tested, 2.5% active; in the data active means activation above about 47%;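 further: 0% = vehicle wells and 100% = reference agonist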
# ADAM10 inh = inhibitors of human ADAM10; O14672; recombinant ADAM10, EDANS/DABCYL FRET peptide cleavage, 3 h; inhibition, % at 7 µM; 370,000 tested, 0.62% active; AID 720582;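 active means inhibition above a per-campaign cutoff equal to the mean of compounds falling between control-based bounds plus 3 SD, cut at about 20% in these data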;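 further: 0% = DMSO wells while the 100% control is not disclosed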
# rCAG RNA binder = binds r(CAG) RNA repeats | inhibition, % at 3 µM | 370,000 tested, 1.3% active | r(CAG) RNA repeat, TO-PRO-1 dye displacement fluorescence;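 active means inhibition above the plate cutoff, the mean of all test compounds on that plate plus 3 SD, cut at about 35% in these data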;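 further: 0% = DMSO alone and 100% = 100 µM mitoxantrone as full dye displacement; higher means more dye released from RNA so lower well fluorescence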
# proKLK7 act = activates the human kallikrein-7 zymogen | P49862 | purified proKLK7, EDANS-DABCYL substrate fluorescence; 100% is mature enzyme control, 0% vehicle | activation, % at 7 µM | 370,000 tested, 0.9% active;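 active means activation above the mean of all tested compounds plus 3 SD, computed per campaign excluding outliers beyond control limits, cut at about 13% in these data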
# Target sequence (P49862 whole entry, looked up): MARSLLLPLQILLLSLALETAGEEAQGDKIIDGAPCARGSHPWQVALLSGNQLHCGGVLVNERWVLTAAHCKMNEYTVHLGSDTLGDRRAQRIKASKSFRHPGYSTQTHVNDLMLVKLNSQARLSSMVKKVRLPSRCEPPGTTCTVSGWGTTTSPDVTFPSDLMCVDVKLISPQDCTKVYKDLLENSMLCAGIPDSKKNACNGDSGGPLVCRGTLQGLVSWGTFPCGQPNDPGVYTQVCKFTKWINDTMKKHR
# ADAM17 inh = inhibitors of human ADAM17; P78536; recombinant ADAM17, EDANS/DABCYL FRET peptide cleavage; inhibition, % at 6.95 µM; 370,000 tested, 0.83% active;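 active means inhibition above the mean of compounds lying between control limits plus 3 SD, set per campaign, cut at about 8.5% in these data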;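 further: 0% = DMSO-only wells as the low control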
# NR3A LBD binder = NR3A (human) ligand-binding domain modulation. NR3A LBD differential scanning fluorimetry, Tm shift; 0% = protein alone, 100% = glycine-bound protein. Tm shift relative to glycine control, % at 25 µM. 340,000 tested, 2.5% active;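 active means melting temperature shift of at least 10% of the positive control shift, at one fixed dose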
# proKLK7 act conf = confirmation of human kallikrein-7 zymogen activators. 3,200 tested, 68% active. purified proKLK7, EDANS-DABCYL substrate fluorescence; scaled: vehicle 0, mature enzyme 100. AID 686949. shares compounds with proKLK7 act. activation, % at 7 µM;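 active means activation, as change over the incubation, above the mean of all tested compounds plus 3 SD, cut at about 13% in these data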
# EDANS-DABCYL int = fluorescence interference counter-screen for KLK7 activators; shares compounds with proKLK7 act; activation, % at 7 µM; EDANS-DABCYL substrate fluorescence interference, no enzyme, 4 h; solvent 0%, active enzyme control 100%; 3,200 tested, 80% active;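 active means activation above the all-compound mean plus 3 SD, ignoring values outside control-based bounds, cut at about 4.8% in these data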;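 further: value is the 4 h activation minus the activation read at time zero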
# EDANS interf = optically interferes with EDANS-DABCYL fluorescence, kallikrein-7 activator counter-screen; shares compounds with proKLK7 act; EDANS-DABCYL peptide fluorescence interference, no enzyme; EC50, µM; 250 tested, 20% active;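 active means compounds that raise the fluorescence signal in this interference counterscreen, with EC50 at or below 10 µM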;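 further: intact quenched peptide substrate alone read at 355 nm excitation and 520 nm emission; signal is fluorescence gain from T0 to T4 after four hours at room temperature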
# Starred values were filed as active, the others as inactive; i = inactive; / = not tested or not shown.
SMILES,AHR act,ADAM10 inh,rCAG RNA binder,proKLK7 act,ADAM17 inh,NR3A LBD binder,proKLK7 act conf,EDANS-DABCYL int,others
O=C(NCc1ccccc1F)C1CCCN(c2cnccn2)C1 (stereo not given),24,-30,-4,1,-15,0,/,/,
COc1ccc(OCC(O)CNC(=O)c2c(-c3ccccc3)noc2C)cc1 (stereo not given),-1,-5,-9,0,1,0,/,/,
CCOc1cc(C2C3=C(CC(C)(C)CC3=O)Nc3n[nH]c(C)c32)ccc1O (stereo not given),0,-6,2,0,-1,0,/,/,
C#CCNC(=O)C[C@@H]1C(=O)N(Cc2ccc(OC)cc2)/C2=C/CCCCC[C@@]21C(=O)OCC,/,-6,2,0,-5,/,/,/,
CCOC(=O)c1nn(-c2ccc(F)cc2)c2nc(-c3ccccc3)c(C#N)c(=O)n12,13,-416,2,40*,-135,3,138*,146*,
CC1(C)CC(=O)C2=C(C1)OC(N)=C(C#N)C2c1cc2c(cc1[N+](=O)[O-])OCO2 (stereo not given),16,-232,-54,108*,-67,-5,65*,66*,
O=C(OCC(=O)N1CCN(C(=O)COC(=O)c2ccccc2NCCO)CC1)c1ccccc1NCCO,/,i,4,57*,i,-1,-30,-31,
CN1[C@@H](Cc2ccccc2)COc2cccc(N3CCSCC3)c2S1(=O)=O,/,-4,5,0,-8,/,/,/,
COC(=O)/C(C#N)=C1/C=Cc2ccccc2N1,22,-4,2,0,0,1,/,/,
CC(C)c1cc(NCC2CCCO2)n2c(nc3ccccc32)c1C#N (stereo not given),-1,i,-4,21*,i,-2,-12,-17,
O=C(O)CCN1c2cccc3cccc(c23)S1(=O)=O,2,-248,1,16*,-87,0,19*,11*,EDANS interf=>69
Cc1ccc(/C(N)=N/OC(=O)c2cccc(F)c2)cc1,-1,0,0,0,-5,9,/,/,
CNC(=O)c1cc(Nc2nnc(-c3ccc(C)c(S(N)(=O)=O)c3)c3ccccc23)ccc1OC,4,-4,1,212*,-5,-3,223*,136*,
Cc1nn(-c2ccccc2)c2ncc(C(=O)c3cc(Cl)ccc3O)cc12,-1,-1,10,0,-3,4,/,/,
CN(C)CCNc1ccc2ncn3c4ccc(O)cc4c(=O)c1c23,/,-13,-4,72*,-4,2,57*,50*,
Cc1cc(=O)oc2c3c(cc(OCC(=O)N[C@@H](C)C(=O)O)c12)OC(C)(C)CC3,/,i,9,64*,i,0,62*,73*,
CC1C2=C(CC(C)(C)CC2=O)NC2=C1C(=O)CC(C)(C)C2,-2,i,-1,19*,i,1,74*,73*,
CCC1=NN2C(=N)/C(=C\c3cccn3-c3c(C)cccc3C)C(=O)N=C2S1,22,-11,25,0,0,-8,/,/,
CCC(C)NC(=O)c1cc2cc3ccc(OC)cc3nc2s1 (stereo not given),-2,i,-1,30*,i,-4,3,5.7*,
C=CCn1c(=N)c(C(=O)NCCCOC)cc2c(=O)n3cccc(C)c3nc21,6,i,3,120*,i,0,56*,66*,
COc1ccc2ccccc2c1C=NNC(=O)c1cc(-c2ccc(C)c(C)c2)n[nH]1,/,-17,20,49*,-6,/,22*,15*,EDANS interf=>69
O=C(CCCCCN1C(=O)c2ccccc2C1=O)Oc1ccc2c3c(c(=O)oc2c1)CCC3,-6,i,-1,31*,-304,-1,215*,146*,
CCc1cc(=O)oc2c3c(cc(OCC(=O)NCCN4CCOCC4)c12)OC(C)(C)CC3,3,i,-8,39*,i,0,10,3,
CCN1CCN(Cc2c(O)ccc3c2O/C(=C\c2ccc(C)cc2)C3=O)CC1,6,-165,-18,44*,-56,-2,18*,7.1*,EDANS interf=>70
CCN(CC)C(=O)[C@H]1CC(CC(=O)NCCN2CCOCC2)C(=O)N2CCc3c([nH]c4ccccc34)[C@]12C (stereo not given in full),-1,-4,2,1,2,0,/,/,
SMILES,AHR act,ADAM10 inh,rCAG RNA binder,proKLK7 act,ADAM17 inh,NR3A LBD binder,proKLK7 act conf,EDANS-DABCYL int,others
O=C(Nc1cccc(-n2cnnn2)c1)c1ccncc1,17,12,2,0,-3,1,/,/,
CCOC(=O)CNS(=O)(=O)c1ccc2c3c(cccc13)C(=O)N2CC,1,i,0,77*,-243,-1,64*,69*,
N=c1oc2cc(O)ccc2cc1C(=O)Nc1nc2ccccc2s1,16,i,3,55*,i,1,67*,73*,
CN(C)/C=N/c1ncc(C(=O)c2ccc3ccccc3c2)s1,1,-26,1,0,-5,0,/,/,
COC(=O)C(C)Oc1cc(C)ccc1COc1ccc(-n2nc(C)n(C(F)F)c2=O)cc1 (stereo not given),2,10,-2,1,3,0,/,/,
CCN(CC)CCCN1C(=O)C2=C(C1=O)C1N(C)c3ccccc3[C@@]13C[C@@H](CO)N(C(=O)CCC(=O)OC)C3=N2 (stereo not given in full),/,-4,2,0,-3,/,/,/,
CC1CCN(C(=O)COC(=O)c2ccccc2NCCO)CC1,/,i,1,21*,-414,/,26*,22*,
Cc1cc(Cl)ccc1OC(C)C(=O)Nc1ccc(S(=O)(=O)N2CCOCC2)cc1 (stereo not given),2,16,2,0,6,4,/,/,
O=C1CCC2(CCCCC2)N1CCCO,/,-8,1,0,-2,/,/,/,
CC1(C)Cc2c(sc(NC(=O)c3ccc(C(=O)c4ccccc4)cc3)c2C#N)C(C)(C)N1,-3,1,-1,15*,1,4,1,15*,
NC(=O)/C(=C\c1cccnc1)NC(=O)c1ccccc1,0,2,-2,-1,2,-1,/,/,
CC(c1ccccc1)N1CC[C@H]2C=CC[C@@H](C(=O)Nc3cccc(Cl)c3)[C@H]2C1=O (stereo not given in full),/,0,/,/,-1,/,/,/,
NC(=O)[C@@H]1CCCN1C(=O)[C@@H](Cc1ccccc1)NC(=O)[C@H]1O[C@@H](n2ccc(=O)[nH]c2=O)[C@H](O)[C@@H]1O,/,-4,1,0,-2,/,/,/,
CCOC(=O)c1cn(C2CC2)c2c(F)c(NCCCN(C)C)c(F)cc2c1=O,3,-326,-2,20*,-121,0,11,12*,
COc1ccccc1-c1cc(-c2ccccc2)nc(=O)[nH]1,5,-370,1,18*,-136,-2,10,14*,
COc1ccc(-c2csc(Nc3cccnc3)n2)cc1OC,-18,-1,-2,0,1,-28,/,/,
Cc1c(N)cccc1Cl,/,-5,1,0,-5,0,/,/,
